# Screening data deposited in PubChem BioAssay by Broad Institute.
# miR-122 sensor: miR-122 inhibition in Huh7 cells | Huh7 miR-122 Renilla luciferase sensor, 48 h; neutral wells = 0, positive control = 100 | activation (reporter increase), % at 12.5 µM | hit rate 0.3% among 340,000;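 active means mean replicate activation score at least 90 and every replicate individually at or above 90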;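 further: higher luciferase means less miR-122 activity so hits act as miR-122 inhibitors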
# EWS-Fli block: EWS/Fli transcriptional activity inhibition. A673 NR0B1-luciferase reporter, viability-normalised. AID 651661. inhibition, % at 12.6 µM. hit rate 0.67% among 350,000;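 active means mean inhibition of at least 50% after viability correction, with every replicate also passing that limit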;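 further: firefly luciferase signal divided by Alamar Blue viability fluorescence both relative to DMSO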
# PAX8 inh HTS: lowers PAX8-driven luciferase in RMG-I cells; RMG-I TPO-luciferase reporter, SteadyGlo, 24 h; hit rate 1.2% among 360,000; inhibition, % at 12.6 µM; AID 652154;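 active means mean replicate inhibition at least 60% with every replicate also reaching 60%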;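 further: luciferase light reporting Pax8 driven TPO promoter activity; plate controls were median of neutral control wells for no effect and mitoxantrone controls for full effect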
# Statin myotox sup: suppressors of simvastatin-induced myotoxicity in C2C12 myotubes; ATP luminescence, 48 h; scaled: DMSO 0, geranylgeraniol control 100; hit rate 0.78% among 330,000; AID 602340; rescue of ATP level, % at 7.49 µM;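 active means mean ATP rescue above about 67%, or every replicate alone reaching that limit, limit read from the data, passing the limit was not always enough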;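 further: myotubes were challenged with 10 µM simvastatin during compound exposure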
# GSIS activator: GLuc luminescence reporter in INS-1E cells, primary screen for activators of glucose-dependent secretion of insulin | INS-1E GLuc reporter insulin secretion, 2-3 h | AID 743287 | hit rate 0.61% among 370,000 | activation, % at 16.6 µM;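 active means lowest replicate activation of at least 40%, so every replicate reaches that level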;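 further: 0% = median of neutral control wells and 100% = median of IBMX positive control wells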
# HIV Env fusion: HIV envelope-mediated fusion inhibition; inhibition, % at 12.3 µM; HeLa-JRFL Env/CEM21 cell fusion, luciferase; hit rate 1.1% among 360,000; AID 651610;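 active means mean replicate inhibition score of at least 50 and every replicate individually at or above 50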;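 further: 0% = plate neutral controls and 100% = maraviroc near 300 nM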
# The depositor's hits bear a star; / = not tested or not shown; ! = not confirmed by another sample; [ ] = another dose, or the depositor's remark. In the library only some 3.1% were active in any assay of this set; here they are far more common.
SMILES,miR-122 sensor,EWS-Fli block,PAX8 inh HTS,Statin myotox sup,GSIS activator,HIV Env fusion
Cc1cc2nc(-c3ccc(Cl)cc3)c(Cc3ccsc3)n2c(C)c1Br,/,-7.6,8.4,/,100.2*,-6.7
Cc1ccc(-c2cc(-c3ccccc3)no2)cc1,4.3,58.9*,-24.0,-4.2,/,-240.0
CCNc1nc(NCC)nc(N(C#N)C(C)C)n1,-26.2,-4.0,2.1,-5.7,47.8*,-16.7
Cn1c(=O)c(C(=O)NNC(=O)c2ccc(Br)cc2)c(O)c2ccccc21,-3.7,16.5,63.7*,-80.5,-1.1,17.8
O=C(C[C@H]1C[C@@H]2c3cc(NC(=O)C4CCOCC4)ccc3O[C@@H]2[C@@H](CO)O1)NCc1ccc2c(c1)OCO2,-3.3[16.7 µM],0.1,18.3,1.6,18.2,7.2[16.7 µM]
Cc1ccccc1C(=O)Nc1ccc(Br)c(C)n1,127.9*,/,/,-10.3,-10.1,/
CCOC(=O)N1CCN(C(=O)C[C@@H]2C[C@@]3(C(=O)OCC)CCC=C3N(Cc3ccc(Cl)cc3Cl)C2=O)CC1,/,5.4,12.3,/,/,-47.6
COc1ccc2c3c(n(C)c2c1)[C@H](CO)N(C(=O)c1ccccc1)CC31CN(CC2CC2)C1,/,-5.5,/,/,5.4,/
C[C@H]1CN([C@@H](C)CO)S(=O)(=O)c2ccc(-c3cncnc3)cc2O[C@@H]1CN(C)C,15.3[16.7 µM],-4.6,/,-3.5,4.0,2.9[16.7 µM]
CCNC(=O)Nc1ccc2c(c1)C(=O)N(C)[C@@H]1CC[C@H](CC(=O)NCC3CC3)O[C@H]1CO2,-10.0[16.7 µM],-5.3,-14.2,8.4,8.1,19.2[16.7 µM]
COc1ccc(C(=O)Nc2ccc3ncccc3c2)cc1,/,58.0*,26.7,-15.9,-0.7,-23.8
Cc1[nH]nc(C(F)(F)F)c1N=NN1CCOCC1,-0.1,31.2,33.6,/,148.2*,23.8
CNc1ncnc(Sc2nc(N)nc3nc[nH]c23)c1[N+](=O)[O-],1.3,64.3*,95.0*,/,/,21.1
O=C(Nc1cccc(F)c1)N1CC(=O)N2[C@H](CO)[C@H](c3ccc(-c4ccc(F)cc4)cc3)[C@H]2C1,/,13.3,-1.6,/,-25.3,/
NC(N)=NN=C(c1ccc(F)cc1)c1ccc(C(F)(F)F)cc1,32.5,44.4,95.4*,/,230.1,-274.4
O=C(c1ccccc1)N1CCSc2sccc2C1=O,-1.1,67.2*,53.9,7.1,30.3,66.4*
CC(C)(C)C1CCC(CN2C(Nc3ccccc3)=NC[C@@H]2Cc2ccccc2)CC1 (stereo partly drawn),-13.4,35.6,15.7,-20.9,85.6*,-1.4
C[C@@H]1CN([C@H](C)CO)C(=O)c2cc(NS(=O)(=O)c3cccs3)ccc2O[C@@H]1CN(C)C(=O)Nc1ccc2c(c1)OCO2,1.2[16.7 µM],-3.4,/,14.4,-5.4,/
C[C@H]1CN([C@@H](C)CO)C(=O)c2cccc(NC(=O)Nc3ccc(C(F)(F)F)cc3)c2O[C@H]1CN(C)C(=O)Nc1ccc(F)cc1,-5.0[16.7 µM],-5.3,/,-10.2,-19.3,/
COc1ccc(C#Cc2ccc([C@H]3[C@@H](CO)N4CCCCN(C(=O)Nc5ccccc5)C[C@@H]34)cc2)cc1,11.1[16.7 µM],14.0,0.7,/,9.7,/
COC(=O)C[C@H]1CC[C@@H](NS(=O)(=O)c2ccccc2F)[C@@H](CO)O1,/,-5.6,-3.0,5.9,9.4,16.0[16.7 µM]
COc1ccc(OC)c(C(=O)/C=C/c2cccnc2)c1,/,31.7,71.7*,-9.9,-35.1,11.2
C[C@@H]1CN([C@@H](C)CO)C(=O)c2ccccc2-c2ccccc2CO[C@@H]1CN(C)C(=O)[C@H](C)c1ccccc1,/,4.3,2.1,-2.6,-0.6,52.7[16.7 µM]
CCOC(=O)CSc1nnc(CSc2nc3sc4c(c3c(=O)[nH]2)CCC4)n1-c1ccccc1,-7.1,/,-16.2,2.9,/,-55.7
O=C1O/C(=C\C(=O)N2CCOCC2)c2ccccc21,0.3,/,/,-5.8,/,/
SMILES,miR-122 sensor,EWS-Fli block,PAX8 inh HTS,Statin myotox sup,GSIS activator,HIV Env fusion
CCOc1ncccc1C(=O)NCc1ccc(C)cc1,-1.4,-14.0,-12.0,-7.6,45.2*,-25.4
Cc1ccc2nc(SCC(=O)NCc3cccs3)c(C#N)cc2c1,6.6,/,/,2.4,54.1*,27.0
CN(C)c1ccc2c(c1)[C@H]1C[C@H](CC(=O)NCc3ccc(Oc4ccccc4)cc3)O[C@H](CO)[C@H]1O2,-1.4[16.7 µM],39.6,51.5,6.9,7.0,3.5[16.7 µM]
Cc1cnc(C)c(Nc2nc(C(N)Cc3ccccc3)cs2)n1 (stereo not drawn),-2.7,14.6,-3.7,-16.3,4.6,-27.4
O=C(C[C@H]1C[C@H]2c3cc(NC(=O)NC4CCCC4)ccc3O[C@H]2[C@@H](CO)O1)NCc1ccc2c(c1)OCO2,4.3[16.7 µM],-0.9,-24.4,3.0,4.6,-11.1[16.7 µM]
COCCCN1C(=O)C(=O)/C(=C(/O)c2ccc(OC)cc2)C1c1cccc(OC)c1 (stereo not drawn),-4.9,/,/,125.1*,/,/
CCN(CC)S(=O)(=O)c1ccc(N2CCCC2)c(NC(=O)Cc2cc(OC)c(OC)c(OC)c2)c1,1.4,0.6,0.8,-36.8,-3.8,96.9*
O=C(C[C@H]1C/C=C\C[C@@H](Cc2ccc(F)cc2)C(=O)O[C@H](c2ccccc2)CNC1=O)NCCO,/,0.2,16.5,3.9,21.4,12.0
Cc1cc2c(cc1C)/C(=C\C(N)=O)NC(C)(C)C2,3.3,/,/,142.4*,/,/
O=C(CCN1CCN(CCO)CC1)Nc1ccc(OCc2ccccc2)cc1,14.6,/,/,-0.8,/,-41.6
CCc1cccc(NS(=O)(=O)c2ccc3c(c2)N(C)CCO3)c1,172.4*,-1.1,25.1,-2.4,-26.0,4.0
C[C@H]1CN([C@@H](C)CO)C(=O)c2cc(NC(=O)Nc3ccc(F)cc3)ccc2O[C@@H]1CN(C)Cc1ccc(C(F)(F)F)cc1,-0.4[16.7 µM],4.3,-19.1,1.1,18.7,/
C=CCNc1ncnc2c1ncn2C1OC(CO)C(O)C1O (stereo not drawn),0.2,/,/,-9.9,/,/
Cc1noc(C)c1S(=O)(=O)Nc1ccc2c(c1)CC(=O)N([C@H](C)CO)C[C@@H](C)[C@@H](CN(C)C(=O)Nc1ccccc1)O2,0.8[16.7 µM],0.6,/,-1.3,15.3,-10.9[16.7 µM]
Oc1ccc(-c2nc3c4c(ncn3n2)-c2ccccc2CC42CCCC2)cc1,/,/,/,/,190.4*,/
CC(C)N1C(=O)c2ccccc2NC(=O)C1C(=O)NCc1ccccc1 (stereo not drawn),/,0.2,-12.9,/,-7.2,59.5*
O=S(=O)(Nc1ccc(F)cc1Cl)c1ccc(-c2cnc(C3CC3)o2)cc1,52.7,57.3*,28.0,-44.7,/,-208.0
O=C(Nc1ccc(Br)cc1)c1cccc(N2C(=O)CCC2=O)c1,2.2,-19.6,-89.7,0.6,3.5,-1.2
